# According to PubChem BioAssay (EPA / NIEHS):
# The source made the active and inactive calls. How the source made its calls: active means hit-call score of the fitted dose curve at least 0.9, where 1 is the maximum; inactive means score below 0.9.
# Assay: ATG_Ets_CIS: Attagene CIS-FACTORIAL HepG2 Assay for human Erythroblast Transformation Specific (ETS) (AID 2282941)
# Settings: HepG2 ETS cis-reporter transcription, actives raise or lower the signal
# How it was run: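 Multiplexed reporter transcript profiling: HepG2, 24 h treatment, total RNA to cDNA, PCR, 6-FAM labelling, HpaI cut, capillary electrophoresis. Gain- or loss-of-signal fitted against DMSO.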
row,Structure (SMILES),outcome
1,Cc1ccc(C(=O)O)o1,inactive
2,CC(C#N)(CCC(=O)O)N=NC(C)(C#N)CCC(=O)O (stereo not drawn),inactive
3,O=C(Cl)c1cccc(C(=O)Cl)c1,inactive
4,C=CC(=O)OCCn1c(=O)n(CCOC(=O)C=C)c(=O)n(CCOC(=O)C=C)c1=O,inactive
5,N#Cc1ccc(CC(=NNC(=O)Nc2ccc(OC(F)(F)F)cc2)c2cccc(C(F)(F)F)c2)cc1,inactive
6,CCCC/C=C\CCCCCCCCCC=O,inactive
7,CC1(C)CCC(C)(C)c2cc(C(=O)Nc3ccc(C(=O)O)cc3)ccc21,inactive
8,O=c1oc(=O)c2cc3c(=O)oc(=O)c3cc12,inactive
9,CCCCCCCCCCCCSC,inactive
10,CCN(CC)CCOC(=O)c1ccc(N)cc1,inactive
11,NC(=O)c1ccccc1Cl,inactive
12,CCc1c(C)cc(N)c(CC)c1N,inactive
13,C=C(C)C1CCC(C)CC1O (stereo not drawn),inactive
14,CCOc1ccccc1OCC,inactive
15,CC1CCC(C(C)CS)CC1S (stereo not drawn),inactive
16,CN(C)CCCN,inactive
17,C=C(C)[C@@H]1CC[C@@H](C)C[C@@H]1O,inactive
18,O=S(=O)(O)NC1CCCCC1,inactive
19,CC1=CC(=O)NS(=O)(=O)O1,inactive

row,Structure (SMILES),outcome
1,CC(C)CCCCCCCOC(=O)c1ccc(C(=O)OCCCCCCCC(C)C)c(C(=O)OCCCCCCCC(C)C)c1,inactive
2,C/C=C(\C)C(=O)OCc1ccccc1,inactive
3,CC(C)C[C@H]1C(=O)N2CCC[C@H]2[C@]2(O)O[C@](NC(=O)[C@@H]3C=C4c5cccc6[nH]c(Br)c(c56)C[C@H]4N(C)C3)(C(C)C)C(=O)N12,inactive
4,COC(=O)c1ccc(C)cc1,inactive
5,C=C(C)[C@@H]1CCC2=CC(=O)C[C@@H](C)[C@]2(C)C1,inactive
6,CC1(C)[C@H]2CC[C@]1(C)[C@H](O)C2,inactive
7,CC(=O)OCCOC(C)=O,inactive
8,CCCCC(CC)COCCC#N (stereo not drawn),inactive
9,CCCCCCCCC,inactive
10,CC1CCC2CC1C2(C)C (stereo not drawn),inactive
11,CC(C)(N)CO,inactive
12,CCCCC(CC)COC(=O)/C=C\C(=O)OCC(CC)CCCC (stereo not drawn),inactive
13,Nc1cccc(S(=O)(=O)c2cccc(N)c2)c1,inactive
14,O=c1[nH]nnc2ccccc12,inactive
15,C=C(C)C(=O)OCc1ccccc1,inactive
16,CCCCCCCCC=O,inactive
17,Cc1ccc(C(C)C)cc1O,inactive
18,C=CCOC(=O)CCC1CCCCC1,inactive
19,Cc1cccc(Nc2ccccc2C(=O)O)c1C,inactive
